# Shown is part of a subset that was picked to be rich in the strongest signals.
# B1: 4F2hc (Homo sapiens), P08195 (protein)
# chain: WWHTGALYRIGDLQAFQGHGAGNLAGLKGRLDYLSSLKVKGLVLGPIHKNQKDDVAQTDLLQIDPNFGSKEDFDSLLQSAKKKSIRVILDLTPNYRGENSWFSTQVDTVATKVKDALEFWLQAGVDGFQVRDIENLKDASSFLAEWQNITKGFSEDRLLIAGTNSSDLQQILSLLESNKDLLLTSSYLSDSGSTGEHTKSLVTQYLNATGNRWCSWSLSQARLLTSFLPAQLLRLYQLMLFTLPGTPVFSYGDEIGLDAAALPGQPMEAPVMLWDESSFPDIPGAVSANMTVKGQSEDPGSLLSLFRRLSDQRSKERSLLHGDFHAFSAGPGLFSYIRHWDQNERFLVVLNFGDVGLSAGLQASDLPASASLPAKADLLLSTQPGREEGSPLELERLKLEPHEGLLLRFPYAA
# Tests used:
# Assay in all cases: glycan array binding signal (z-score within array); higher = stronger binding
# Details in all cases: glycan notation: IUPAC condensed, linker removed
# [1] = target: Fuc(a1-2)Gal(b1-4)GlcNAc(b1-2)Man(a1-3)[Fuc(a1-2)Gal(b1-4)GlcNAc(b1-2)Man(a1-6)]Man(b1-4)GlcNAc(b1-4)GlcNAc
# How it was run: (§1)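 The binding signal is a Z-score computed within each array and averaged over linkers. Arrays of the same protein sequence at different concentrations or buffers were also averaged together. Data originate from 3228 arrays in the Consortium for Functional Glycomics database, kept only where the protein sequence was available.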
# [2] = target: Fuc(a1-2)Gal6S(b1-4)Glc6S
# How it was run: as §1
# [3] = target: Fuc(a1-2)Gal6S(b1-4)GlcNAc
# How it was run: as §1
# [4] = target: Fuc(a1-2)[GalNAc(a1-3)]Gal(b1-4)Glc
# How it was run: as §1
# [5] = target: Fuc(a1-3)[Gal(b1-4)]GlcNAc6S
# How it was run: as §1
# [6] = target: Gal(a1-3)[Gal(a1-4)]Gal(b1-4)GlcNAc
# How it was run: as §1
# Gal(a1-4)GlcNAc = target: Gal(a1-4)GlcNAc
# How it was run: as §1
# [7] = target: Gal(b1-3)GalNAc(a1-3)[Fuc(a1-2)]Gal(b1-4)GlcNAc
# How it was run: as §1
# [8] = target: Gal(b1-3)GlcNAc(b1-2)Man(a1-3)[Gal(b1-3)GlcNAc(b1-2)Man(a1-6)]Man(b1-4)GlcNAc(b1-4)GlcNAc
# How it was run: as §1
# Gal(b1-4)GlcNAc = target: Gal(b1-4)GlcNAc
# How it was run: as §1
# Gal3S(b1-3)GlcNAc = target: Gal3S(b1-3)GlcNAc
# How it was run: as §1
# Gal3S4S(b1-4)GlcNAc = target: Gal3S4S(b1-4)GlcNAc
# How it was run: as §1
# GalNAc(b1-3)Gal = target: GalNAc(b1-3)Gal
# How it was run: as §1
# [9] = target: GlcNAc(a1-4)Gal(b1-4)GalNAc
# How it was run: as §1
# [10] = target: GlcNAc(b1-4)[GlcNAc(b1-6)]GalNAc
# How it was run: as §1
# [11] = target: GlcNAc(b1-6)Gal(b1-4)GlcNAc
# How it was run: as §1
# GlcNAc3Prop(b1-4)GlcNAc = target: GlcNAc3Prop(b1-4)GlcNAc
# How it was run: as §1
# [12] = target: GlcNAc6S(b1-3)Gal(b1-4)GlcNAc
# How it was run: as §1
# Kdn(a2-6)Gal(b1-4)GlcNAc = target: Kdn(a2-6)Gal(b1-4)GlcNAc
# How it was run: as §1
# [13] = target: Neu5Ac(a2-3)Gal(b1-3)[Fuc(a1-4)]GlcNAc
# How it was run: as §1
# [14] = target: Neu5Ac(a2-3)Gal(b1-4)GlcNAc(b1-2)Man(a1-3)[Neu5Ac(a2-6)Gal(b1-4)GlcNAc(b1-2)Man(a1-6)]Man(b1-4)GlcNAc(b1-4)GlcNAc
# How it was run: as §1
# [15] = target: Neu5Ac(a2-3)Gal(b1-4)GlcNAc(b1-3)GalNAc
# How it was run: as §1
# [16] = target: Neu5Ac(a2-3)Gal(b1-4)[Fuc(a1-3)]GlcNAc(b1-6)[Neu5Ac(a2-3)Gal(b1-3)]GalNAc
# How it was run: as §1
# [17] = target: Neu5Ac(a2-3)[GalNAc(b1-4)]Gal(b1-4)GlcNAc
# How it was run: as §1
# [18] = target: Neu5Ac(a2-6)Gal(b1-4)GlcNAc(b1-2)Man(a1-3)[GlcNAc(b1-2)Man(a1-6)]Man(b1-4)GlcNAc(b1-4)GlcNAc
# How it was run: as §1
# [19] = target: Neu5Ac(a2-6)Gal(b1-4)GlcNAc(b1-2)Man(a1-6)[Man(a1-3)]Man(b1-4)GlcNAc(b1-4)GlcNAc
# How it was run: as §1
# [20] = target: Neu5Ac(a2-8)Neu5Ac(a2-8)Neu5Ac
# How it was run: as §1
binder,measurement,setting,value
B1,glycan array binding signal (z-score),[1],-0.399
same,glycan array binding signal (z-score),[2],-0.953
same,glycan array binding signal (z-score),[3],-1.01
same,glycan array binding signal (z-score),[4],6.38
same,glycan array binding signal (z-score),[5],2.68
same,glycan array binding signal (z-score),[6],-0.32
same,glycan array binding signal (z-score),Gal(a1-4)GlcNAc,-0.668
same,glycan array binding signal (z-score),[7],-0.507
same,glycan array binding signal (z-score),[8],3.66
same,glycan array binding signal (z-score),Gal(b1-4)GlcNAc,-0.318
same,glycan array binding signal (z-score),Gal3S(b1-3)GlcNAc,0.65
same,glycan array binding signal (z-score),Gal3S4S(b1-4)GlcNAc,3.95
same,glycan array binding signal (z-score),GalNAc(b1-3)Gal,-0.631
same,glycan array binding signal (z-score),[9],-1.21
same,glycan array binding signal (z-score),[10],0.848
same,glycan array binding signal (z-score),[11],0.103
same,glycan array binding signal (z-score),GlcNAc3Prop(b1-4)GlcNAc,0.691
same,glycan array binding signal (z-score),[12],-1.04
same,glycan array binding signal (z-score),Kdn(a2-6)Gal(b1-4)GlcNAc,0.863
same,glycan array binding signal (z-score),[13],1.08
same,glycan array binding signal (z-score),[14],-0.878
same,glycan array binding signal (z-score),[15],-0.993
same,glycan array binding signal (z-score),[16],3.35
same,glycan array binding signal (z-score),[17],-0.5
same,glycan array binding signal (z-score),[18],-0.141
same,glycan array binding signal (z-score),[19],5.26
same,glycan array binding signal (z-score),[20],-0.566

# Source: the supplement of paper PMC8728848
